From PubChem BioAssay (Tox21) come the findings set out here.

Where “and” joins values, the source holds several entries; their conditions need not be identical. Equal entries are not always repeated. Records with an inconclusive call do not appear. Where a structure was tested more than once in an assay, its records may differ in their call. Calls of active or inactive are those of the source. Unless noted, the call rests on the fitted dose curve; in most records, active means well fitted curve in the direction sought with a large enough effect in the repeat runs; inconclusive means weak or mixed curves; inactive means no such curve, though single readings can be large; an effect the other way counts as inactive or inconclusive.

A short description of test [1]: qHTS assay to identify small molecule agonists of the hypoxia (HIF-1) signaling pathway - cell viability counter screen (AID 1224844; calls by dose curve; further: nearly all actives have a fitted effect of over 50% in size; further: potency means the concentration at half of the fitted maximal effect). Put shortly:
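Cytotoxicity was measured in parallel with the HRE-driven beta-lactamase readout: after 17 hrs of compound exposure at 37C, HRE-bla ME-180 cells received CellTiter-Glo and luminescence was recorded 30 min later.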

A short description of test [2]: qHTS assay to identify small molecule agonists of the hypoxia (HIF-1) signaling pathway (AID 1224846; active means well fitted activation curve with a large enough effect in the signal ratio in the repeat runs, not every such curve was filed as active; the % refers to the signal ratio). Put shortly: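 Compounds from the Tox21 10K library, dissolved in DMSO, are tested for induction of a hypoxia response element–controlled beta-lactamase reporter in ME-180 cells. Exposure lasts 17 hrs at 37C after a 5 hr settling period, followed by CCF4-AM FRET substrate.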

A short description of test [3]: qHTS assay to identify small molecule agonists of H2AX - cell viability counter screen (AID 1224847; calls by dose curve; further: nearly all actives have a fitted effect of over 30% in size; further: potency means the concentration at half of the fitted maximal effect). Put shortly:
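CHO-K1 wt, 1000 cells/well, o/n 37C; cpds 15 conc, 3 h 37C, 0.76% DMSO; CellTiter-Glo, 30 min RT, luminescence.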
For orientation: In qHTS, concentration-response curves come from the screen itself.

Test [4] in a line: qHTS RealTime-Glo MT Cell Viability Assay in HEK293 cells - 32 hour (AID 1224868). Further: nearly all actives have a fitted effect of over 50% in size. Further: potency means the concentration at half of the fitted maximal effect. A digest of the protocol:
(§1)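 HEK293 cells were seeded at 600 cells/well together with NanoLuc luciferase and cell-permeant prosubstrate, preincubated 5 h at 37 C/5% CO2, then given compound in DMSO by pintool. Luminescence from viable-cell prosubstrate reduction was read repeatedly over 40 h.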

The nature of test [5]: A CellTox Green Cytotoxicity Assay to monitor cytotoxicity in HEK293 cells - 0 hour (AID 1224869). Further: nearly all actives have a fitted effect of over 50% in size. A digest of the protocol: (§2)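 Cells (HEK293, 600/well) and dye reagent are dispensed together. After 5 h at 37 C, 23 nL compound is pinned in. Plates stay at 37 C for 40 h with fluorescence read at 0h, 8h, 16h, 24h, 32h and 40h.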
The nature of test [6]: qHTS RealTime-Glo MT Cell Viability Assay in HepG2 cells - 40 hour (AID 1224870). Further: nearly all actives have a fitted effect of over 50% in size. Further: potency means the concentration at half of the fitted maximal effect. Put shortly:
(§3)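 HepG2 cells mixed with RealTime-Glo MT reagents (NanoLuc plus cell-permeant prosubstrate) were seeded at 600 cells/well, incubated 5 h at 37 C/5% CO2, then pinned with compounds in DMSO; nonlytic luminescence tracked viability during 40 h treatment.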

The nature of test [7]: qHTS RealTime-Glo MT Cell Viability Assay in HEK293 cells - 16 hour (AID 1224872). Further: nearly all actives have a fitted effect of over 50% in size. Further: potency means the concentration at half of the fitted maximal effect. Put shortly:
as §1

A short description of test [8]: qHTS RealTime-Glo MT Cell Viability Assay in HEK293 cells - 40 hour (AID 1224874). Further: nearly all actives have a fitted effect of over 50% in size. Further: potency means the concentration at half of the fitted maximal effect. Conditions: RealTime-Glo luminescence; max response: stronger effect = lower value. Put shortly: (§4)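 Real-time viability in HEK293: signal arises when living cells convert a prosubstrate for NanoLuc in the medium, so luminescence tracks viable cell number. Compound (23 nL, DMSO) added 5 h post-seeding; kinetic reads at 0–40 h, 37 C.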

A short description of test [9]: A CellTox Green Cytotoxicity Assay to monitor cytotoxicity in HEK293 cells - 24 hour (AID 1224875). Further: nearly all actives have a fitted effect of over 45% in size. Further: potency means the concentration at half of the fitted maximal effect. A digest of the protocol: as §2
Test [10] in a line: A CellTox Green Cytotoxicity Assay to monitor cytotoxicity in HepG2 cells - 16 hour (AID 1224876). Further: nearly all actives have a fitted effect of over 45% in size. Further: potency means the concentration at half of the fitted maximal effect. Put shortly: (§5)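 Cells and non-lytic dye reagent are dispensed together (600 HepG2 cells/well) and incubated 5 h before DMSO compound transfer. Kinetic fluorescence is then recorded in the same wells during 40 h at 37 C.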
A short description of test [11]: qHTS RealTime-Glo MT Cell Viability Assay in HepG2 cells - 32 hour (AID 1224877). Further: nearly all actives have a fitted effect of over 55% in size. Further: potency means the concentration at half of the fitted maximal effect. A digest of the protocol: (§6)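 HepG2 cells were seeded at 600 cells/well together with NanoLuc luciferase and a cell-permeant prosubstrate, preincubated 5 h at 37 C/5% CO2, then pin-dosed with compounds in DMSO. Nonlytic luminescence from viable cells was read at each time point.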
Test [12] is described as follows: A CellTox Green Cytotoxicity Assay to monitor cytotoxicity in HepG2 cells - 24 hour (AID 1224878). Further: nearly all actives have a fitted effect of over 45% in size. Further: potency means the concentration at half of the fitted maximal effect. Put shortly:
as §5

The nature of test [13]: A CellTox Green Cytotoxicity Assay to monitor cytotoxicity in HepG2 cells - 40 hour (AID 1224879). Further: nearly all actives have a fitted effect of over 40% in size. Further: potency means the concentration at half of the fitted maximal effect. A digest of the protocol: as §5
Test [14] in a line: qHTS RealTime-Glo MT Cell Viability Assay in HEK293 cells - 0 hour (AID 1224880). Further: top concentration of the series differs between compounds; nearly all actives have a fitted effect of over 45% in size. Put shortly: as §4
A short description of test [15]: qHTS assay to identify small molecule agonists of the estrogen related receptor (ERR) signaling pathway from Tox21 library (AID 1224849; calls by dose curve; further: nearly all actives have a fitted effect of over 15% in size). The settings on record: ERR reporter cell line, ONE-Glo luciferase, 18 h; at 92.4 µM (top of the series) unless noted. A digest of the protocol:
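Cells carrying the ERR reporter were plated and allowed to settle for 6 h, exposed to library compounds for 18 h at 37 C, then lysed with ONE-Glo and luminescence measured.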

Test [16] in a line: qHTS RealTime-Glo MT Cell Viability Assay in HepG2 cells - 24 hour (AID 1224867). Further: nearly all actives have a fitted effect of over 50% in size. Further: potency means the concentration at half of the fitted maximal effect. A digest of the protocol: as §6
Test [17] can be described thus: A CellTox Green Cytotoxicity Assay to monitor cytotoxicity in HEK293 cells - 40 hour (AID 1224871). Further: nearly all actives have a fitted effect of over 45% in size. Further: potency means the concentration at half of the fitted maximal effect. Put shortly: as §2
Test [18] in a line: qHTS RealTime-Glo MT Cell Viability Assay in HepG2 cells - 8 hour (AID 1224873). Further: nearly all actives have a fitted effect of over 55% in size. Further: potency means the concentration at half of the fitted maximal effect. A digest of the protocol:
as §3

A short description of test [19]: qHTS assay to identify small molecule agonists of H2AX (AID 1224845; active means well fitted activation curve with a large enough effect in the signal ratio in the repeat runs, not every such curve was filed as active; the % refers to the signal ratio; further: potency means the concentration at half of the fitted maximal effect). Put shortly: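 Wild-type CHO-K1 cells plated overnight, then exposed 3 hr at 37C to compounds at 15 concentrations (0.76% DMSO). Lysed, then HTRF anti-pH2AX(S139)-cryptate/anti-H2AX-d2 detection after 24 hr at room temperature; emissions 665 and 620 nm.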
The nature of test [20]: qHTS assay to identify small molecule antagonists of the estrogen related receptor (ERR) signaling pathway from Tox21 library (AID 1224848). Further: nearly all actives have a fitted effect of over 50% in size. Put shortly: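 First, 2,000 ERR cells per well were plated and held 6 h at 37 C/5% CO2. Next, compounds in DMSO were pinned in and left 18 h at 37 C. Finally, ONE-Glo was added and luminescence read after 30 min at room temperature.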
On the % scale 0 is the no-effect control and ±100 the full control effect.

On to `CN(C)c1ccc(N)cc1`, for which the Potency entry in [1], in test [2], in test [5], in [6], in [9] and in test [10] was “inactive” each time. In addition, the Potency entry in [11], in test [12], in test [13] and in [14] was “inactive” each time. Further, the Potency in test [3] was 87.6 µM (active); in test [4] it was 24 µM (active); in test [7], 42.6 µM (active); in test [8] it was 47.8 µM (active).

For `CNC(=O)/C=C(\C)OP(=O)(OC)OC`, the Potency entry in test [1], in [2], in test [3], in test [16], in test [4] and in [5] was “inactive” in each case. Also, the Potency entry in test [6], in [17], in test [7], in test [18], in test [9] and in test [11] was “inactive” in each case. The Potency entry in [12], in test [13] and in test [14] was “inactive” each time. In addition, the activity change, positive = activation in [15] is -0.497% (inactive). In addition, the max response in [8] is 6.16% (inactive).

Take `[O]=[Cr](=[O])([OH])[O][Cr](=[O])(=[O])[OH]`: the Potency in [1] is 2.78 µM (active) and 12.3 µM (active); in test [19], 101 µM (active); in [3], 90.6 µM (active); in test [4], 4.41 µM (active) and 4.36 µM (active); in test [7], 7.83 µM (active) and 21.8 µM (active); in test [8], 3.5 µM (active) and 2.18 µM (active). For the same molecule, the Potency in test [13] is 9.86 µM (active) and 12.3 µM (active). The Potency result in test [5], in test [17], in [18], in test [9], in [10] and in [12] was “inactive” each time. Besides, the Potency result in test [14] is “inactive”.

As for `Cc1ccc2cc3c(ccc4ccccc43)c3c2c1CC3`, the Potency entry in [1], in [19], in test [3], in test [16], in [4] and in [5] was “inactive” each time. In addition, the Potency entry in [6], in test [7], in test [18], in [10], in test [11] and in [12] was “inactive” in each case. For the same molecule, the Potency entry in [14] is “inactive”. Moreover, in [8], the max response is 6.91% (inactive). Further, the Potency in test [13] was 6.93 µM (active).

On to `c1ccc(N=NNc2ccccc2)cc1`, for which the Potency entry in test [1], in test [20], in test [16], in [4], in test [5] and in test [6] was “inactive” each time. Besides, the Potency result in [7], in test [11] and in test [14] was “inactive” in each case. Further, the Potency was 92.9 µM (active) and 101 µM (active) in test [3]; 45.2 µM (active) and 43.6 µM (active) in [17]; 50.7 µM (active) in [9]; 49 µM (active) in [13]. Further, the activity change, positive = activation in [15] was 51.9% (active) and 0.0484% (inactive). Besides, the max response in test [8] was -3.75% (inactive).

`CCCCN(CCCC)C(=S)S`: the Potency entry in test [1], in test [19], in [20], in test [16], in test [4] and in [5] was “inactive” throughout. In addition, the Potency entry in [6], in test [17], in test [7], in [18], in [9] and in [11] was “inactive” in each case. The Potency entry in test [14] is “inactive”. Further, the activity change, positive = activation in test [15] was -4.56% (inactive). In addition, in test [8], the max response is -4.16% (inactive).

As for `[Cl][Hg][c]1ccccc1`, the Potency in [1] is 1.38 µM (active); in [3], 7.13 µM (active); in test [16] it was 2.75 µM (active); in [4], 1.1 µM (active); in [6] it was 3.09 µM (active); in test [17], 1.23 µM (active). For the same molecule, the Potency in test [7] was 1.38 µM (active); in test [18], 2.75 µM (active); in test [8], 1.1 µM (active); in test [9], 2.19 µM (active); in test [10], 2.75 µM (active); in test [11] it was 2.75 µM (active). Moreover, the Potency is 3.47 µM (active) in [12] and 2.19 µM (active) in test [13]. For the same molecule, the Potency entry in test [19], in [5] and in test [14] was “inactive” throughout.
